Source: PubChem BioAssay (SRMLSC)
A selection: hits, their analogues and other compounds. The true share with any hit is near 6.5%.
PMK inhibit = blocks S. pneumoniae phosphomevalonate kinase; inhibition, % at 10 µM; purified PMK, PK/LDH-coupled NADH absorbance 340 nm; 65,000 compounds, 0.49% hits;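 active = top-ranked compounds by inhibition in the single 10 µM screen, taking a fixed number of the strongest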
MK inhibit = blocks S. pneumoniae mevalonate kinase; AID 555; purified MK, PK/LDH-coupled NADH absorbance 340 nm; 65,000 compounds, 0.48% hits; inhibition, % at 10 µM;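 active = ranked among the strongest by inhibition in the single 10 µM screen, a fixed top-ranked set picked for dose follow-up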
Spn DPM-DC inh = S. pneumoniae DPM-DC inhibition. calls only at 10 µM. purified DPM-DC, PK/LDH coupled NADH fluorescence. 65,000 compounds, 0.49% hits;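 active = the 320 compounds with the highest percent inhibition in the single-dose primary screen, excluding strongly autofluorescent ones, cut at about 32% in these data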;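 note: kinetic rate of NADH fluorescence loss reporting ADP formed by the decarboxylase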
Autofluor 339 = intrinsic fluorescence of library compounds, ex339/em460 – biochemical, MLSMR library, data from DPM-DC assay, artefact control, profiling panel | compound autofluorescence, ex339/em460 nm, NADH buffer; hits give high values; 1 = no-compound wells, NADH background | fluorescence fold increase at 10 µM | 65,000 compounds, 5.5% hits | AID 709;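 active = at 10 µM, mean starting fluorescence two-fold or more over control wells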;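 note: signal is the first read of a kinetic run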
A340 absorber = compound absorbs light at 340 nm; fold change at 10 µM; AID 708; compound absorbance at 340 nm, fold over control; 65,000 tested, under 10 active;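 active = at 10 µM dose, initial 340 nm absorbance at least 2 fold that of control wells; inactive = change under 2 fold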;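 note: initial absorbance extrapolated from kinetic A340 decline of NADH oxidation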
NADH coupling = blocks coupling enzymes of NAD/NADH assays. coupled PK/LDH NADH assays, four targets. 65,000 compounds, 0.02% hits. IC50, µM (highest dose often 10 µM);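 active = single-dose screening hits from any of four coupled enzyme assays that gave an IC50 when retested across doses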;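 note: the DPM-DC format reads NADH fluorescence rather than 340 nm absorbance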
A number is an active result.

For Cc1nonc1NC(=O)CSc1ccc(-c2ccccc2)nn1 the results were PMK inhibit 27.0, MK inhibit inactive, Spn DPM-DC inh inactive, Autofluor 339 inactive, A340 absorber inactive and NADH coupling inactive.
`COc1ccc(S(=O)(=O)N(C)CC(=O)Nc2ccccc2SC)cc1Cl` gave PMK inhibit inactive, MK inhibit inactive, Spn DPM-DC inh inactive, Autofluor 339 inactive, A340 absorber inactive and NADH coupling inactive.
COc1ccccc1N1CCN(CC(O)COc2ccc3c(C)cc(=O)oc3c2)CC1 (stereo not drawn) was read as PMK inhibit inactive, MK inhibit inactive, Spn DPM-DC inh inactive, Autofluor 339 inactive, A340 absorber inactive and NADH coupling inactive.
Screening CCOC(=O)c1ccc(Cn2c(-c3ccccc3)nnc2-c2ccccc2)o1 returned PMK inhibit inactive, MK inhibit inactive, Spn DPM-DC inh inactive, Autofluor 339 inactive, A340 absorber inactive and NADH coupling inactive.
CCCCN(C)CCn1c(=S)[nH]c2ccc(N3CCOCC3)cc2c1=O was read as PMK inhibit inactive, MK inhibit inactive, Spn DPM-DC inh inactive, Autofluor 339 2.5, A340 absorber inactive and NADH coupling inactive.
Screening O=c1[nH]c2cc3c(cc2cc1C(c1nnnn1CC1CCCO1)N1CCCC1)OCO3 (stereo not drawn) returned PMK inhibit inactive, MK inhibit inactive, Autofluor 339 4.8, A340 absorber inactive and NADH coupling inactive.
`Cc1ccc(NC(=O)N2CCC(O)(c3ccc(Cl)cc3)CC2)cc1` gave PMK inhibit inactive, MK inhibit inactive, Spn DPM-DC inh inactive, Autofluor 339 inactive, A340 absorber inactive and NADH coupling inactive.
Screening CN(C(=O)c1cccc(C#N)c1)c1nnc(-c2ccncc2)s1 returned PMK inhibit inactive, MK inhibit inactive, Spn DPM-DC inh inactive, Autofluor 339 2.4, A340 absorber inactive and NADH coupling inactive.
Screening C=CCn1c(-c2cccs2)nc2nc3ccccc3nc21 returned PMK inhibit inactive, MK inhibit inactive, Autofluor 339 inactive, A340 absorber inactive and NADH coupling inactive.
Screening COC(=O)c1nnn(-c2nc(N3CCCCC3)nc(N3CCCCC3)n2)c1C returned PMK inhibit inactive, MK inhibit inactive, Spn DPM-DC inh inactive, Autofluor 339 inactive, A340 absorber inactive and NADH coupling inactive.
`N#Cc1nc(-c2ccccc2Cl)oc1N1CCCCC1` gave PMK inhibit inactive, MK inhibit inactive, Spn DPM-DC inh inactive, Autofluor 339 inactive, A340 absorber inactive and NADH coupling inactive.
Screening CN(C)CCCNc1oc(-c2ccccc2)nc1C#N returned PMK inhibit inactive, MK inhibit inactive, Autofluor 339 2.1, A340 absorber inactive and NADH coupling inactive.
For CCOC(=O)Cn1c(C)c(C#N)c2ccccc21 the results were PMK inhibit inactive, MK inhibit inactive, Spn DPM-DC inh inactive, Autofluor 339 inactive, A340 absorber inactive and NADH coupling inactive.
Cc1cccc(NC(=O)c2sc3nc(-c4ccc(F)cc4)cn3c2C)n1 was read as PMK inhibit inactive, MK inhibit inactive, Autofluor 339 4.5, A340 absorber inactive and NADH coupling inactive.
c1ccc(-c2nc(-c3ccco3)cs2)nc1 was read as PMK inhibit inactive, MK inhibit inactive, Autofluor 339 2.1, A340 absorber inactive and NADH coupling inactive.
For COc1ccc(C)cc1S(=O)(=O)N(CC(=O)N1CCCC1)c1ccccc1 the results were PMK inhibit inactive, MK inhibit inactive, Spn DPM-DC inh inactive, Autofluor 339 inactive, A340 absorber inactive and NADH coupling inactive.
For Cc1cc(C)c2c(n1)nn1c(N3CCN(c4ccccn4)CC3)cc(C)nc21 the results were PMK inhibit inactive, MK inhibit inactive, Spn DPM-DC inh inactive, Autofluor 339 3, A340 absorber inactive and NADH coupling inactive.
NC(=O)C1(N2CCCCC2)CCN(C(=O)c2cccn3c(=O)c4cc(Cl)ccc4nc23)CC1 was read as PMK inhibit inactive, MK inhibit inactive, Autofluor 339 4.92, A340 absorber inactive and NADH coupling inactive.
For CCOC(=O)C1CCN(C(=O)c2ccc3c(c2)OCO3)CC1 the results were PMK inhibit inactive, MK inhibit inactive, Spn DPM-DC inh inactive, Autofluor 339 inactive, A340 absorber inactive and NADH coupling inactive.
Screening Cc1nnc(NC(=O)c2ccco2)s1 returned PMK inhibit inactive, MK inhibit inactive, Spn DPM-DC inh inactive, Autofluor 339 inactive, A340 absorber inactive and NADH coupling inactive.
`Cc1ccccc1-c1nnc(SCc2ccccc2F)o1` gave PMK inhibit inactive, MK inhibit inactive, Spn DPM-DC inh inactive, Autofluor 339 inactive, A340 absorber inactive and NADH coupling inactive.
For Cc1nc(NCCO)c2nnn(Cc3ccccc3F)c2n1 the results were PMK inhibit inactive, MK inhibit inactive, Spn DPM-DC inh inactive, Autofluor 339 inactive, A340 absorber inactive and NADH coupling inactive.
For CCCCn1nnc(NC(=O)c2ccc(-c3ccccc3)cc2)n1 the results were PMK inhibit inactive, MK inhibit inactive, Spn DPM-DC inh inactive, Autofluor 339 inactive, A340 absorber inactive and NADH coupling inactive.
For CCCOc1nc2c(c(=O)n(C)c(=O)n2C)n1CC the results were PMK inhibit inactive, MK inhibit inactive, Spn DPM-DC inh inactive, Autofluor 339 inactive, A340 absorber inactive and NADH coupling inactive.
CC1CCN(c2ccc(C(=O)O)cc2N)CC1 was read as PMK inhibit inactive, MK inhibit inactive, Spn DPM-DC inh inactive, Autofluor 339 inactive, A340 absorber inactive and NADH coupling inactive.
For C=CCn1c(-c2ccccc2)nc2nc3ccccc3nc21 the results were PMK inhibit inactive, MK inhibit inactive, Autofluor 339 2.1, A340 absorber inactive and NADH coupling inactive.
CN(C)c1ccc(-c2nc3ccccc3n2C)cc1 was read as PMK inhibit 25.0, MK inhibit inactive, Autofluor 339 3.62, A340 absorber inactive and NADH coupling inactive.
For Cc1ccc2nc(C(F)OC(F)(F)F)[nH]c2c1 (stereo not drawn) the results were PMK inhibit inactive, MK inhibit inactive, Spn DPM-DC inh inactive, Autofluor 339 inactive, A340 absorber inactive and NADH coupling inactive.
Cc1ccc2nc(-c3ccc(SCC(=O)O)nc3)[nH]c2c1 was read as PMK inhibit inactive, MK inhibit inactive, Spn DPM-DC inh active, Autofluor 339 3.8, A340 absorber inactive and NADH coupling inactive.
CN1CCN(c2c(F)cc3c(=O)c(C(=O)O)cn4c3c2SCC4)CC1 was read as PMK inhibit inactive, MK inhibit inactive, Autofluor 339 3.8, A340 absorber inactive and NADH coupling inactive.
CCc1nnc(NC(=O)CSc2nnc(COc3ccccc3)n2Cc2ccccc2)s1 was read as PMK inhibit inactive, MK inhibit inactive, Spn DPM-DC inh active, Autofluor 339 inactive, A340 absorber inactive and NADH coupling inactive.
